Assay outcomes deposited in PubChem by several laboratories.
CYP2C19 inh: blockers of cytochrome P450 2C19 activity – biochemical, luminescence, ADME assay, primary screen; 96,000 tested, 21% active; CYP2C19 Supersomes, luciferin-H EGE luminescence, 30 min; P33261; inhibition, % at 5 µM;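 active = CYP2C19 inhibition above a set limit at 5 µM in the primary screen, cut at about 50% in these data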;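 note: plate controls were negative control wells for no effect and 2.5 mM tranylcypromine positive control for full effect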
sEH activator: soluble epoxide hydrolase activators, primary screen, biochemical, human sEH; Bifunctional epoxide hydrolase 2 (Homo sapiens), P34913; purified human sEH enzymatic activity, activator screen; activation, % at 2 µM; 91,000 tested, 0.04% active; in the data active = activation above about 37%
Target sequence (P34913 whole entry, looked up): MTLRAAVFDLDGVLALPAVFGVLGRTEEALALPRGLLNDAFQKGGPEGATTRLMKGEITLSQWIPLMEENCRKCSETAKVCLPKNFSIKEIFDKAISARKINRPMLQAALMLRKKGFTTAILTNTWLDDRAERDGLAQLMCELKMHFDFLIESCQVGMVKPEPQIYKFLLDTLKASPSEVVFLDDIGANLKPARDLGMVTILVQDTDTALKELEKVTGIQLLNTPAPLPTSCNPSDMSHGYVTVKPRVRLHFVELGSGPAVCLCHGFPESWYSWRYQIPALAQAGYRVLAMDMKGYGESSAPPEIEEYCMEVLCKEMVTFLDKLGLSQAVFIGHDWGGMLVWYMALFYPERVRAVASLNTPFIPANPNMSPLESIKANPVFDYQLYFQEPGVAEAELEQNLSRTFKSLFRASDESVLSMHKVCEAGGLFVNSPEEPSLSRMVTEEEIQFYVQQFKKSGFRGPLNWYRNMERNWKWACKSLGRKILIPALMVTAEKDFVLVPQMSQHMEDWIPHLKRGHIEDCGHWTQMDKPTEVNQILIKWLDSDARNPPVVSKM
CYP2C9 activ: human CYP2C9 activators, primary screen, biochemical, luminescence; recombinant CYP2C9, luciferin-H conversion; active compounds read high; factor 1 = untreated enzyme, 0 = blocked; activation factor at 5 µM; 96,000 tested, 1.4% active; AID 1024, 2008;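 active = activation factor of 2 or more for CYP2C9 at a 5 µM dose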;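 note: 0 = sulfaphenazole-blocked wells and 1 = vehicle-only wells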
CYP2C19 act: human CYP2C19 activators, primary screen, biochemical, luminescence; AID 1025, 2008; 96,000 tested, under 10 active; Cytochrome P450 2C19 (Homo sapiens), P33261; recombinant CYP2C19, luciferin-H EGE luminescence; active compounds read high; 0 = fully inhibited enzyme, 1 = untreated enzyme; activation factor at 5 µM;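 active = activation factor of at least 2 at 5 µM in the primary screen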;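 note: 0 = wells with 2.5 mM tranylcypromine and 1 = vehicle-only wells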
sEH inhibitor: soluble epoxide hydrolase inhibitors, primary screen, biochemical, human sEH; Bifunctional epoxide hydrolase 2 (Homo sapiens), P34913; inhibition, % at 2 µM; recombinant human sEH enzymatic activity assay; 91,000 tested, 0.34% active; AID 707, 2007; in the data active = inhibition above about 80%
CYP2C9 inhib: blockers of cytochrome P450 2C9 activity – biochemical, luminescence, ADME assay, primary screen; inhibition, % at 5 µM; CYP2C9 Supersomes, luciferin-H conversion; 96,000 tested, 20% active; P11712;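 active = blocking of liver enzyme CYP2C9 beyond about 50% at 5 µM, limit read from the data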
Numbers without * were called inactive; · = not tested or not shown. A selection: hits, their analogues and other compounds. The true share with any hit is near 27%.

SMILES	CYP2C19 inh	sEH activator	CYP2C9 activ	CYP2C19 act	sEH inhibitor	CYP2C9 inhib
COc1ccc(C(O)(C(=O)NNc2ccc(C)cc2)c2cccs2)cc1 (stereo unspecified)	76.8*	8.5	0.8	0.2	-6.2	24.1
Cc1ccc(-c2csc(=S)n2CC(=O)OCC(=O)NCc2ccco2)cc1	27.9	7.3	0.4	0.7	-7.7	55.6*
CC1Cc2ccccc2N1Cc1nc2cc(Cl)ccc2c(=O)[nH]1 (stereo unspecified)	56.9*	-14.7	0.2	0.4	17.2	79.8*
Fc1ccc(COc2ccc(/C=N/n3cnnc3)cc2)cc1	91.5*	0.3	0.1	0.1	0.4	92.4*
O=Cc1ccccc1Oc1ccccc1	11.8	7.4	0.9	0.9	-5.5	5.5
O=c1c(-c2ccc(F)cc2)coc2cc(O)ccc12	26.8	-5.8	1.1	0.7	7.1	-7.8
CN(C(=O)c1cccc(C#N)c1)c1nnc(C2CCCO2)s1 (stereo unspecified)	0.9	5.3	0.9	1	-4.9	5.5
CCOC(=O)CSc1cc(=O)n(C)c2cc(Cl)ccc12	63.6*	-10.9	0.5	0.4	9.9	50.6*
Cc1cccn2c(=O)c(C=Nc3c(C)n(C)n(-c4ccccc4)c3=O)c(N3CCCC3)nc12	11.4	·	0.8	0.9	·	15.2
COc1ccc(NC(=O)C2OCCc3ccccc32)c(OC)c1 (stereo unspecified)	91.4*	13.6	1	0.1	-11.9	0.3
Cc1ccc(Cl)c(OCC(=O)NCc2ccco2)c1	31.5	-9.1	1.4	0.7	6.6	-38.5
O=c1c2c3c(sc2n(CCN2CCCCC2)c(=O)n1Cc1ccco1)CCCCC3	45.3	-8.7	0.4	0.5	9.4	60.7*
COc1cc2nc(SCc3ccc(F)cc3)n(Cc3cccs3)c(=N)c2cc1OC	1.6	-6.9	0.4	1	9.5	55.0*
CCOc1ccc(OCCOc2ncnc3ccccc23)cc1	33.7	-1.8	0.9	0.7	0.7	11.9
N#Cc1nc(-c2ccccc2Cl)oc1NCC1CCCO1 (stereo unspecified)	64.4*	1.4	0.4	0.4	0.9	64.5*
CCOC(=O)N1CCN(c2ccc(C(=O)c3cccc(F)c3)cc2)CC1	66.8*	13.7	0.2	0.3	-12.1	82.0*
CCOc1ccc(CCNS(=O)(=O)c2c(C)n[nH]c2C)cc1OCC	7.5	·	0.8	0.9	·	20.3
O=C(CSc1nnc(-c2ccco2)n1CC1CCCO1)c1ccc(F)cc1 (stereo unspecified)	38.6	-26.5	1.1	0.6	27.5	-8.9
COc1ccc(CN(C(=O)CN2C(=O)C(C)Oc3ccccc32)C2CCCC2)c(OC)c1 (stereo unspecified)	81.0*	-3.7	0.1	0.2	3.3	87.7*
COc1cc2c(cc1OC)CN(CC(=O)Nc1ccc3c(c1)OCO3)CC2	15.8	16.0	0.6	0.8	-13.9	40.2
CCSc1oc(-c2ccco2)nc1S(=O)(=O)c1ccccc1	·	10.2	·	·	-12.9	·
O=C(NC1CCCCC1)N1CCN(CCc2ccccc2)CC1	2.0	-8.0	1	1	10.4	0.4
Cc1oc(-c2cccc(Cl)c2)nc1CN1CCCC(C(=O)NC(C)c2ccc3c(c2)OCCO3)C1 (stereo unspecified)	86.8*	·	0.2	0.1	·	80.6*
O=C(CN(c1ccc2c(c1)OCCO2)S(=O)(=O)c1ccccc1)NCC1CCCO1 (stereo unspecified)	35.3	0.5	0.2	0.6	-2.3	77.4*
Brc1ccc(-c2nnc(-c3ccco3)o2)cc1	15.9	-2.5	0.9	0.8	2.0	5.7
SMILES	CYP2C19 inh	sEH activator	CYP2C9 activ	CYP2C19 act	sEH inhibitor	CYP2C9 inhib
COc1ccc(C(=O)Nc2nnc(-c3ccco3)s2)cc1	54.3*	10.1	0.8	0.5	-9.1	16.9
O=C(CC1NC2CCCCC2NC1=O)Nc1cccc(C(F)(F)F)c1 (stereo unspecified)	-16.2	8.2	1.2	1.2	-7.0	-18.9
Cc1ccc(S(=O)(=O)N2CCCC2)cc1S(=O)(=O)N1CCCC1	51.9*	-2.9	1.2	0.5	1.1	-16.5
Cc1ccc(S(=O)(=O)/C(C#N)=C/c2c(N3CC(C)OC(C)C3)nc3ccccn3c2=O)cc1 (stereo unspecified)	20.0	-3.2	0.4	0.8	4.9	56.7*
O=C(NCCCN1CCOCC1)C1(c2ccccc2)CCOCC1	-10.0	-5.9	1.1	1.1	8.7	-5.5
Cc1nnc(SCC(=O)Nc2ccccc2N2CCOCC2)s1	·	-8.0	·	·	7.6	·
Cc1cc(C)c(C)c(S(=O)(=O)NCc2ccc(C(=O)N3CCCCC3)cc2)c1C	·	-7.5	·	·	12.2	·
Cc1cc2n(n1)SC(Nc1cc(Cl)ccc1Cl)N2 (stereo unspecified)	·	-3.9	·	·	1.5	·
Nc1c(C(=O)NCc2ccco2)c2nc3ccccc3nc2n1CCc1ccc(F)cc1	42.6	9.5	0.4	0.6	-12.7	58.0*
CC(=O)NCCn1ccc2ccccc21	18.0	-7.6	0.8	0.8	7.6	23.2
CC(Sc1nnc(N)s1)c1ccccc1Cl (stereo unspecified)	95.5*	-5.8	0.5	0	4.6	51.3*
CCN(CC)CCNC(=O)c1ccc(N2CCCCC2)c(NS(=O)(=O)c2ccc(C)cc2)c1	46.0	4.7	0.6	0.5	-9.3	42.0
O=C(Nc1ccncc1)c1ccc2c(c1)OCCO2	76.6*	·	0.5	0.2	·	50.1*
CCc1cccc(NC(=O)Cn2ncn3c(cc4ccccc43)c2=O)c1	-2.4	2.2	0.8	1	-1.0	15.9
CCCc1ccc(/C=C2\C(=O)c3ccccc3C(O)=C2C(=O)OCC)cc1	78.2*	7.7	0.1	0.2	-7.5	92.1*
CCCC(C)NS(=O)(=O)c1ccccc1 (stereo unspecified)	85.9*	-8.4	0.5	0.1	9.7	54.1*
COC(=O)c1cc(NC(=O)c2ccc(Cn3cc(Cl)cn3)o2)cc(C(=O)OC)c1	77.2*	-8.2	0.1	0.2	9.7	89.4*
COc1cccc(/C=N/NC(=O)CC(=O)NCCc2ccc(OC)c(OC)c2)c1	30.9	-5.1	1.3	0.7	3.2	-32.1
CCOc1ccccc1NC(=O)c1cccc(NC(=O)CC(c2ccccc2)c2ccccc2)c1	71.1*	2.8	0.5	0.3	-4.0	50.8*
CC1CCN(C(=O)CCc2ccc(S(=O)(=O)NC(C)C)cc2)CC1	53.0*	-4.9	0.5	0.5	5.0	46.3
CCN(CC)c1ccc(C2C3CCCCC3(O)CCN2CC(=O)N2CCCCC2)cc1 (stereo unspecified)	5.0	12.6	1.1	0.9	-14.6	-9.9
